From PubChem BioAssay (Tox21)
Records with an inconclusive call do not appear. Active and inactive are the calls of the source. Unless noted, calls follow the shape of the dose curve; as a rule, active = well fitted curve in the direction sought with a large enough effect in the repeat runs; inconclusive = weak or mixed curves; inactive = no such curve, though single readings can be large; an effect the other way counts as inactive or inconclusive.

Legend:
[1] = qHTS assay to identify small molecule agonists of the hypoxia (HIF-1) signaling pathway - cell viability counter screen (AID 1224844; calls by dose curve; also: nearly all actives have a fitted effect of over 50% in size)
In short: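 Same wells as the HIF-1 reporter screen; ME-180 cells carrying HRE-bla, 17 hr treatment at 37C; CellTiter-Glo luminescence read after 30 min at room temperature.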

[2] = qHTS assay to identify small molecule agonists of H2AX (AID 1224845; active = well fitted activation curve with a large enough effect in the signal ratio in the repeat runs, not every such curve was filed as active; the % refers to the signal ratio)
In short: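 Wild-type CHO-K1 cells, plated overnight, exposed 3hr at 37C to 15 concentrations (0.76% DMSO final). Lysed, then HTRF anti-pH2AX (S139) cryptate and anti-H2AX-d2 antibodies, 24 hr room temperature; 665/620 nm emission read.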

[3] = qHTS assay to identify small molecule agonists of the hypoxia (HIF-1) signaling pathway (AID 1224846; active = well fitted activation curve with a large enough effect in the signal ratio in the repeat runs, not every such curve was filed as active; the % refers to the signal ratio)
In short: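 In ME-180 cells bearing an HRE-bla construct, 17 h treatment with DMSO-dissolved compounds at 37C was followed by CCF4-AM loading to quantify reporter induction.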

[4] = qHTS RealTime-Glo MT Cell Viability Assay in HepG2 cells - 24 hour (AID 1224867); also: nearly all actives have a fitted effect of over 50% in size
In short: (§1)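 Luminescence read-out: viable HepG2 cells reduce a prosubstrate to a NanoLuc substrate, giving a signal proportional to live cell number. Reads taken at 0, 8, 16, 24, 32 and 40 h of compound exposure at 37 C.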

[5] = qHTS RealTime-Glo MT Cell Viability Assay in HEK293 cells - 32 hour (AID 1224868); also: top concentration of the series differs between compounds; nearly all actives have a fitted effect of over 50% in size
In short: (§2)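 Nonlytic real-time viability readout: viable cells convert prosubstrate to NanoLuc substrate, giving luminescence proportional to live cell number. HEK293, 600 cells/well, compound added after 5 h, continuous culture at 37 C.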

[6] = A CellTox Green Cytotoxicity Assay to monitor cytotoxicity in HEK293 cells - 0 hour (AID 1224869); also: nearly all actives have a fitted effect of over 50% in size
In short: (§3)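 Homogeneous no-lysis format: HEK293 cell suspension mixed with CellTox Green reagent, seeded, incubated 5 h at 37 C/5% CO2, then dosed by pintool with compound in DMSO.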

[7] = qHTS RealTime-Glo MT Cell Viability Assay in HepG2 cells - 40 hour (AID 1224870); also: nearly all actives have a fitted effect of over 50% in size
In short: (§4)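 HepG2 cells (600/well) mixed with RealTime-Glo MT reagent, settled 5 h at 37 C/5% CO2 before compound addition. Nonlytic NanoLuc luminescence from viable-cell prosubstrate reduction read repeatedly during 40 h treatment at 37 C.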

[8] = A CellTox Green Cytotoxicity Assay to monitor cytotoxicity in HEK293 cells - 40 hour (AID 1224871); also: nearly all actives have a fitted effect of over 45% in size; also: potency is read from the fitted curve at half-maximal effect
In short: as §3

[9] = qHTS RealTime-Glo MT Cell Viability Assay in HEK293 cells - 16 hour (AID 1224872)
In short: as §2

[10] = qHTS RealTime-Glo MT Cell Viability Assay in HEK293 cells - 40 hour (AID 1224874); conditions: RealTime-Glo luminescence; max response: hits give low values; also: nearly all actives have a fitted effect of over 50% in size
In short: (§5)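 Measured as luminescence from the same continuously cultured HEK293 wells at successive time points (0, 8, 16, 24, 32, 40 h) after compound addition. Reagent present from seeding; dosing at 5 h; incubation 37 C.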

[11] = A CellTox Green Cytotoxicity Assay to monitor cytotoxicity in HEK293 cells - 24 hour (AID 1224875); also: nearly all actives have a fitted effect of over 45% in size
In short: as §3

[12] = qHTS RealTime-Glo MT Cell Viability Assay in HepG2 cells - 32 hour (AID 1224877); also: nearly all actives have a fitted effect of over 55% in size
In short: as §1

[13] = A CellTox Green Cytotoxicity Assay to monitor cytotoxicity in HepG2 cells - 24 hour (AID 1224878); also: nearly all actives have a fitted effect of over 45% in size; also: potency is read from the fitted curve at half-maximal effect
In short: (§6)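 Fluorescent DNA-binding dye, 600 HepG2 cells/well, 5 h preincubation then compound in DMSO; same plates read at 0–40 h, 37 C.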

[14] = qHTS RealTime-Glo MT Cell Viability Assay in HEK293 cells - 0 hour (AID 1224880); also: top concentration of the series differs between compounds; nearly all actives have a fitted effect of over 45% in size
In short: as §5

[15] = qHTS assay to identify small molecule antagonists of the estrogen related receptor (ERR) signaling pathway from Tox21 library (AID 1224848); also: nearly all actives have a fitted effect of over 50% in size
In short: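 Compounds dissolved in DMSO are pin-transferred onto ERR reporter cells (2,000 per well) that have settled for 6 h at 37 C. Plates then incubate 18 h at 37 C before ONE-Glo luciferase reagent and a luminescence read 30 min later.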

[16] = qHTS assay to identify small molecule agonists of the estrogen related receptor (ERR) signaling pathway from Tox21 library (AID 1224849; calls by dose curve; also: nearly all actives have a fitted effect of over 15% in size); conditions: ERR reporter cell line, ONE-Glo luciferase, 18 h; at 92.4 µM (top of the series) unless noted
In short: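 Reporter cells (ERR, NTP source) treated with Tox21 10K compounds 18 h, 37 C. Readout: ONE-Glo luminescence, 30 min RT.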

[17] = qHTS RealTime-Glo MT Cell Viability Assay in HepG2 cells - 8 hour (AID 1224873); also: nearly all actives have a fitted effect of over 55% in size
In short: as §4

[18] = A CellTox Green Cytotoxicity Assay to monitor cytotoxicity in HepG2 cells - 16 hour (AID 1224876); also: nearly all actives have a fitted effect of over 45% in size
In short: as §6

[19] = A CellTox Green Cytotoxicity Assay to monitor cytotoxicity in HepG2 cells - 40 hour (AID 1224879); also: nearly all actives have a fitted effect of over 40% in size
In short: as §6

[20] = qHTS assay to identify small molecule agonists of H2AX - cell viability counter screen (AID 1224847; calls by dose curve; also: top concentration of the series differs between compounds; nearly all actives have a fitted effect of over 30% in size)
In short: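 Compounds tested at 15 concentrations were incubated 3 hr at 37C with wild-type CHO-K1 cells; cellular ATP-based luminescence (CellTiter-Glo) indicated viability.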
% is scaled to controls: 0 for no effect and ±100 for the full control effect.

CC(=O)/C=C/C1C(C)=CCCC1(C)C (stereo not given)
inactive: Potency [1] | Potency [2] | outcome [3] | Potency [4] | Potency [5] | Potency [6] | Potency [7] | Potency [8] | Potency [9] | max response [10] 0% | Potency [11] | Potency [12] | Potency [13] | Potency [14]

CC(=O)OC/C=C/c1ccccc1
inactive: Potency [1] | Potency [2] | outcome [3] | Potency [15] | activity change, positive = activation [16] 0.279% | Potency [4] | Potency [6] | Potency [7] | Potency [8] | Potency [9] | Potency [17] | max response [10] 5.43% | Potency [11] | Potency [18] | Potency [12] | Potency [13] | Potency [19] | Potency [14]

C[Si](C)O[Si](C)(C)O[Si](C)(C)O[Si](C)C
inactive: Potency [1] | Potency [2] | outcome [3] | Potency [20] | Potency [5] | Potency [6] | Potency [7] | Potency [8] | Potency [9] | Potency [17] | max response [10] 7.78% | Potency [11] | Potency [12] | Potency [13] | Potency [19] | Potency [14]

CCCCCc1ccc(N)cc1
inactive: Potency [1] | Potency [2] | outcome [3] | Potency [4] | Potency [5] | Potency [6] | Potency [9] | Potency [17] | max response [10] -15.3% | Potency [12] | Potency [14]
active: Potency [8] 49 µM | Potency [13] 49 µM

NC[C@H]1O[C@H](O[C@H]2[C@H](O)[C@@H](O[C@H]3O[C@H](CO)[C@@H](O)[C@H](N)[C@H]3O)[C@H](N)C[C@@H]2N)[C@H](O)[C@@H](O)[C@@H]1O
inactive: activity change, negative = cytotoxicity [1] -8.41% [at 6.97 µM] | activation (H2AX phosphorylation) [2] -0.622% [at 14 µM] | activity change, negative = cytotoxicity [20] 4.56% [at 14 µM] | activity, negative = inhibition [15] 17.9% [at 8.39 µM] | activity change, positive = activation [16] 8.77% [at 8.39 µM] | activity change, negative = cytotoxicity [4] -0.929% [at 6.97 µM] | activity change, negative = cytotoxic [5] 12.4% [at 6.97 µM] | cytotoxicity [6] 6.99% [at 6.97 µM] | activity change, negative = cytotoxic [7] -6.23% [at 6.97 µM] | cytotoxicity increase [8] 9.35% [at 6.97 µM] | activity change, negative = cytotoxicity [9] 8.96% [at 6.97 µM] | viability change, negative = cytotoxic [17] 5.97% [at 6.97 µM] | max response [10] 12.1% | activity change [11] 8.95% [at 6.97 µM, hits give high values] | activity change, negative = cytotoxic [12] -15.9% [at 6.97 µM] | cytotoxicity [13] 10.9% [at 6.97 µM] | cytotoxicity increase [19] 9.32% [at 6.97 µM] | activity change, negative = cytotoxicity [14] 12.9% [at 6.97 µM]

CN(C)CCCOc1nn(Cc2ccccc2)c2ccccc12
inactive: Potency [1] | Potency [2] | outcome [3] | Potency [15] | activity change, positive = activation [16] -2.65% [at 42.5 µM] | Potency [6] | Potency [9] | Potency [17] | Potency [11] | Potency [12]

N#CCc1cccc(C(F)(F)F)c1
inactive: Potency [1] | Potency [2] | outcome [3] | Potency [4] | Potency [5] | Potency [6] | Potency [7] | Potency [8] | Potency [9] | max response [10] 10.3% | Potency [11] | Potency [18] | Potency [12] | Potency [13] | Potency [19] | Potency [14]

CCN(CC)CCOC(=O)C1(c2ccccc2)CCCC1
inactive: Potency [1] | Potency [2] | outcome [3] | Potency [15] | activity change, positive = activation [16] 0.628% [at 42.5 µM] | Potency [4] | Potency [5] | Potency [6] | Potency [8] | Potency [17] | max response [10] -9.49% | Potency [11] | Potency [18] | Potency [12] | Potency [13] | Potency [14]

CCCCC(CC)(CO)CO
inactive: Potency [1] | Potency [2] | outcome [3] | Potency [20] | Potency [4] | Potency [6] | Potency [7] | Potency [17] | max response [10] -0.853% | Potency [11] | Potency [18] | Potency [12] | Potency [13] | Potency [14]

CCN(CC)CCc1nc(-c2ccccc2)no1
inactive: Potency [1] | Potency [2] | outcome [3] | Potency [15] | activity change, positive = activation [16] 0.733% [at 42.5 µM] | Potency [5] | Potency [6] | Potency [7] | Potency [8] | Potency [9] | Potency [17] | max response [10] 0.0849% | Potency [11] | Potency [18] | Potency [12] | Potency [13] | Potency [14]

CCCCCOC(=O)COc1cc(N2C(=O)C3=C(CCCC3)C2=O)c(F)cc1Cl
inactive: Potency [1] | Potency [2] | outcome [3] | Potency [4] | Potency [6] | Potency [7] | Potency [8] | Potency [9] | Potency [17] | max response [10] 4.37% | Potency [11] | Potency [18] | Potency [12] | Potency [19] | Potency [14]

FC(F)(F)C(F)(F)C(F)(F)C(F)(F)C(F)(F)C(F)(F)CCI
inactive: Potency [1] | Potency [2] | outcome [3] | Potency [20] | Potency [5] | Potency [6] | Potency [7] | Potency [8] | Potency [9] | Potency [17] | max response [10] -0.265% | Potency [11] | Potency [12] | Potency [13] | Potency [19] | Potency [14]

CC(C)(C)c1ccc(S)cc1
inactive: Potency [1] | Potency [2] | outcome [3] | Potency [4] | Potency [5] | Potency [6] | Potency [7] | Potency [9] | max response [10] -0.358% | Potency [11] | Potency [18] | Potency [12] | Potency [13] | Potency [14]

COC(=O)C(C)=O
inactive: Potency [1] | Potency [2] | outcome [3] | Potency [15] | activity change, positive = activation [16] -4.12% | Potency [4] | Potency [6] | Potency [7] | Potency [8] | Potency [9] | Potency [17] | max response [10] -0.909% | Potency [11] | Potency [18] | Potency [12] | Potency [13] | Potency [19] | Potency [14]

CC(C)(C)c1cc(CCC(=O)OCC(COC(=O)CCc2cc(C(C)(C)C)c(O)c(C(C)(C)C)c2)(COC(=O)CCc2cc(C(C)(C)C)c(O)c(C(C)(C)C)c2)COC(=O)CCc2cc(C(C)(C)C)c(O)c(C(C)(C)C)c2)cc(C(C)(C)C)c1O
inactive: Potency [1] | Potency [2] | outcome [3] | Potency [20] | Potency [4] | Potency [6] | Potency [7] | Potency [8] | Potency [17] | max response [10] 0.256% | Potency [11] | Potency [12] | Potency [13] | Potency [19] | Potency [14]
